# Pf growth 96h: Primary qHTS for delayed death inhibitors of the malarial parasite plastid, 96 hour incubation | AID 504834, 2011 | 320,000 compounds, 6.9% hits | P. falciparum luciferase reporter growth, 96 h | Potency, µM (series often up to 28.7 µM), inactives show at the highest dose activity change, negative = inhibition, hits mostly inhibitors; also: potency is read from the fitted curve at half-maximal effect; % is scaled to controls: 0 for no effect and ±100 for the full control effect
#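 96 h incubation, 37 C, 5% CO2, of luciferase-reporter P. falciparum-infected RBCs (2% hematocrit, 0.05% parasitemia final) with test compounds; endpoint luminescence.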
# Shiga toxin inh: A qHTS for Small Molecule Inhibitors of Shiga Toxin; Vero cells, Shiga toxin protein synthesis inhibition reporter; inhibition, % at 38.7 µM; 290,000 compounds, 9.2% hits; AID 2315, 2010; in the data active = inhibition mostly above about 28%, no sharp cut-off; inactive = mostly below about 43%; also: 0% is about no effect
# CHX counter: Cycloheximide Counterscreen for Small Molecule Inhibitors of Shiga Toxin | cell reporter, cycloheximide protein synthesis inhibition counterscreen | max response, % | 300,000 compounds, 12% hits; in the data active = max response mostly above about 13%, no sharp cut-off; inactive = mostly below about 14%; also: read at 38.3 µM for the half of the compounds with a filed dose; 0% is about no effect
# Pf growth 48h: Primary qHTS for delayed death inhibitors of the malarial parasite plastid, 48 hour incubation; 310,000 compounds, 5.9% hits; P. falciparum luciferase growth in erythrocytes, 48 h; Potency, µM (series often up to 28.7 µM), inactives show top-dose activity change, negative = inhibition, hits mostly inhibitors; also: potency is read from the fitted curve at half-maximal effect; % is scaled to controls: 0 for no effect and ±100 for the full control effect
#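 Compounds are pin-transferred into medium, infected erythrocytes (2% hematocrit, 0.1% parasitemia final) are added, and plates sit one parasite generation at 37 C in 5% CO2. Detection reagent is then added and luminescence measured.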
# Starred values were filed as active, the others as inactive; i = inactive; ? = inconclusive; nt = not tested or not shown; + = active, no number; [ ] = dose if it differs, or a comment. Only some compounds are listed: those with a hit (about 21% of all), similar ones and a draw of the others. Unless noted, calls follow the shape of the dose curve; as a rule, active = well fitted inhibition curve with a large enough effect; inconclusive = small, poorly fitted or top-dose-only effect, or another doubt; inactive = no such curve, though single readings can be large or run the other way.
SMILES,Pf growth 96h,Shiga toxin inh,CHX counter,Pf growth 48h
O=C(O)c1cc(NN=C2c3ccccc3-c3ccccc32)ccc1Cl,7%,20,8,24%
COc1cc(OC)cc(C(=O)NCC(=O)Nc2ccc(C)c(Cl)c2)c1,-24%,20,4,-7%
CC1(C)NC(=O)N(CCCCOc2ccc(Br)cc2Cl)C1=O,-6%,13,4,nt
CCOc1ccc(CNC(=O)C(=O)c2cn(CC(=O)N3CCOCC3)c3ccccc23)cc1OC,-25%,7,10*,35%
CCCc1ccc(S(=O)(=O)N/N=C\c2ccc3c(c2)OCO3)cc1,?,4,-3,3%
Cc1[nH]n(-c2ccccc2)c(=O)c1C=NCc1ccco1,12%,98*,41*,75%
COc1cnc(-c2ccccn2)[nH]c1=O,5.9µM*,30,-1,0%
CCOc1ccc(CCNC(=O)CCS(=O)(=O)c2ccc(Cl)cc2)cc1OCC,?,-15,-2,3%
COC(=O)c1ccc(-n2c(C)cc(/C=N/Nc3nc(C)cc(=O)[nH]3)c2C)cc1,13µM*,22,6,8.3µM*
CCN(CC)CCN1C(=O)C(=O)/C(=C(/O)c2ccc(S(=O)(=O)N3CCOCC3)cc2)C1c1ccc(Cl)cc1 (configuration not stated),54%,-14,-7,1%
CC(=O)NC(c1cc(Cl)c2cccnc2c1O)C(C)C (configuration not stated),10µM*,nt,nt,3.7µM*
CCOC(=O)C1(Cc2cccc(OC)c2)CCCN(C(=O)CCN2CCCO2)C1 (configuration not stated),59%,148*,57*,-9%
O=C(Cn1nnc2ccccc2c1=O)NCCc1ccccc1,-24%,25*,15,-7%
CC(C)CCNC(=O)COc1ccc2c(c1)C(=O)CC(C)(C)O2,nt,87*,17*,5%
COc1ccc(S(=O)(=O)NCC2CCCN(C(=O)CCC(F)(F)F)C2)cc1 (configuration not stated),119%,-8,-1,-16%
CCOc1ccc(NC(=O)CN(C)C(=O)c2cc3c(s2)CCCCC3)cc1OCC,3%,nt,nt,9%
O=C(NCCCN1CCCC1=O)C1CCN(S(=O)(=O)c2ccc(Cl)cc2)CC1,?,nt,nt,-16%
CCCC(=O)NC(Nc1cccc(C(F)(F)F)c1)C(Cl)(Cl)Cl (configuration not stated),1.9µM*,-8,1,?
CC(C)CC(=O)NNC(=O)C(C)C,6%,-10,-3,23%
COC(=O)c1ccccc1NC(=O)c1ccc(F)cc1F,nt,-7,10,nt
CCCOc1ccc(-c2csc3nc[nH]c(=O)c23)cc1,42%,47*,41*,105%
Cc1c(O)nc2ccccn2c1=O,73%,19,-3,0%
O=C(CSc1nnc(Cc2cc(=O)[nH]c(=O)[nH]2)n1-c1ccccc1)N1CCCCC1,?,-2,-4,nt
O=C(CCNC(=O)c1ccc(Cl)cc1)Nc1ccc(F)cc1F,10%,4,-1,0%
O=C1c2ccccc2C(Nc2ccc3c(c2)OCCO3)N1Cc1ccc2c(c1)OCO2 (configuration not stated),-19%,62*,31*,?
SMILES,Pf growth 96h,Shiga toxin inh,CHX counter,Pf growth 48h
CCc1ccc(C(=O)OCC(=O)NC2CCCC2)cc1,-11%,45,30*,28%
N#Cc1ccc(NC(=O)Cn2cnc(S(=O)(=O)N3CCc4ccccc43)c2)cc1,12µM*,1,14,1%
Cc1c(Cl)ccc(S(=O)(=O)NCCCn2ccnc2)c1Cl,-7%,-7,-4,-18%
CCN(CC)C(=O)CCCSc1nnc(Nc2ccccc2F)s1,?,85*,44*,20%
Cn1c(SCC(=O)c2ccccc2)nnc1-c1cnccn1,8.3µM*,59,27*,106%
O=S(=O)(c1cccc(F)c1)N1CCc2sccc2C1c1ccc(OC(F)(F)F)cc1 (configuration not stated),?,3,1,13µM*
Cc1ccc(C(=O)N2CCCC2)cc1S(=O)(=O)Nc1cccc(C)c1C,?,-16,-1,-4%
Cc1cc(C)n(C(=O)c2cccc([N+](=O)[O-])c2)n1,0%,-4,-1,6%
O=[N+]([O-])c1ccc(S(=O)(=O)Nc2nnc(C(F)(F)F)s2)cc1,10µM*,29,-1,22%
CC(=O)Nc1ccc(-c2csc(NC(=O)C3CSC4(C)CCC(=O)N34)n2)cc1 (configuration not stated),4%,nt,nt,?
Cc1cc(C)n(CC(=O)N2CCCC(C(=O)c3cccc(OC(C)C)c3)C2)n1 (configuration not stated),36%,-12,-2,?
CCC(C)n1c(SCC(=O)/C(C#N)=C(\C)N)nc2ccccc2c1=O (configuration not stated),9.3µM*,-5,-5,-23%
O=S(=O)(c1ccccc1)c1nnn2c1nc(NC1CCN(Cc3ccccc3)CC1)c1ccccc12,?,-7,-5,?
Cc1ccc(NC(=O)NC2=N/C(=C(/C#N)C(=O)N3CCCC3)c3ccccc32)cc1,?,58,20*,37%
CC(=O)c1ccc(S(=O)(=O)N2CCN(c3nc(-c4cccnc4)nc4ccccc34)CC2)cc1,?,nt,nt,8.3µM*
CCOC(=O)C1CCN(C(=O)C2CCN(S(=O)(=O)N3CCC4(CC3)OCCO4)CC2)CC1,5%,-18,-5,2%
O=C(c1cc(C2CC2)nn1-c1ccccc1)N1CCN(S(=O)(=O)c2ccccc2)CC1,?,nt,nt,15µM*
COc1ccc(CN2CCCC(CO)(Cc3ccc(F)cc3F)C2)cc1 (configuration not stated),10µM*,-5,-2,-17%
COc1ccc(/C=C/C(=O)c2ccccc2)cc1COc1ccc(F)cc1,?,29,10,?
CC1CC(C)CN(C(=O)c2cc(-c3ccncc3)nc3ccccc23)C1 (configuration not stated),?,nt,nt,9.3µM*
O=C(NCC1CCCO1)c1cc2ccccc2oc1=O (configuration not stated),-13%,96*,37*,57%
CCOc1ccc(Nc2ccc(C(=O)O)cc2[N+](=O)[O-])cc1,?,-6,1,-1%[0.00184 µM]
COc1ccc(N(CC(=O)N2CCOCC2)S(C)(=O)=O)cc1,?,-5,1,-7%
Cc1cc(Cl)ccc1N(CC(=O)NCCSCc1ccco1)S(C)(=O)=O,12%,20,9,3%
COc1ccc(Cc2nnc(SCC(=O)Nc3ccc(N4CCOCC4)cc3)n2C)cc1,0%,27,8,?
SMILES,Pf growth 96h,Shiga toxin inh,CHX counter,Pf growth 48h
COc1cccc(-c2cc(C(=O)Nc3ccccc3SC)no2)c1,16%,35*,36*,140%
CCCCCn1c(CCC(=O)Oc2ccccc2OC)nc2c1c(=O)[nH]c(=O)n2CCCC,13µM*,-18,-2,nt
COc1ccc(/C=N/N2CCN(c3ccccc3OC)CC2)cc1Br,-22%,nt,30*,72%
C/C(N)=C(/C#N)C(=O)CSc1ccccc1F,243%,94*,34*,0%
CCc1ccc(/C=C2\Oc3cc(OS(C)(=O)=O)ccc3C2=O)cc1,0%,-7,14*,-11%
Cc1nn(Cc2ccccc2)c(C)c1C(=O)OCC(=O)c1cc(C)n(C2CC2)c1C,nt,11,4,15µM*
